# DT40 TDP1 CPT: growth inhibition of DT40 Tdp1-/-;hTDP1 cells with camptothecin (screen for TDP1 inhibitors) | chicken DT40 Tdp1-/-;hTDP1 cells + 20 nM CPT, ATP luminescence, 48 h | AID 686979 | actives 12% (n = 420,000) | Potency, µM (doses to about 46.2 µM), for the others: top-dose activity change, negative = growth inhibition, actives largely listed as inhibitors; also: potency is read from the fitted curve at half-maximal effect; nearly all actives have a fitted effect of over 55% in size
#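 Chicken DT40 Tdp1-/- cells complemented with human TDP1, 400 cells/well, exposed to compounds plus 20 nM camptothecin for at least 48 h at 37 C; viability read as ATP content by CellTiter-Glo luminescence.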
# DT40 TDP1 no CPT: qHTS for Inhibitors of human tyrosyl-DNA phosphodiesterase 1 (TDP1): qHTS in cells in absence of CPT; actives 15% (n = 420,000); Potency, µM (top dose mostly 46.2 µM), without a hit: at the highest dose activity change, negative = growth inhibition, most hits filed as inhibitors; DT40 Tdp1-/- hTDP1 cells, no CPT, ATP luminescence, 48 h; AID 686978, 2013; also: potency is read from the fitted curve at half-maximal effect; nearly all actives have a fitted effect of over 55% in size
#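 Seeded 400 DT40-hTDP1 cells/well (vehicle DMSO, no 20 nM CPT); pinned compounds; ≥48 hr at 37 °C; CellTiter-Glo luminescence as viability measure.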
# HT1080NT lethal: kills 2HG-producing HT-1080-NT fibrosarcoma cells; HT-1080-NT fibrosarcoma viability, CellTiter-Glo ATP luminescence, 48 h; Potency, µM (highest dose often 46.1 µM), without a hit: at the highest dose activity, negative = less viability, most hits filed as cytotoxic; actives 1.6% (n = 360,000); AID 686970;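 also: NT is the 2HG producing partner of a matched IDH1 knockdown line; potency is read from the fitted curve at half-maximal effect; 0% = DMSO-treated cells and -100% = media-only wells without cells; nearly all actives have a fitted effect of over 55% in size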
#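 750 cells/well, RPMI + 5% FBS; 2 h settle, compound pin-transfer, 48 h at 37 degrees C. CellTiter-Glo 10 min RT, luminescence. Normalized to DMSO and media-only wells.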
# HT1080 IDH1KD tx: kills HT-1080 cells with IDH1 knockdown; HT-1080 IDH1 knockdown viability, ATP luminescence, 48 h; Potency, µM (top dose mostly 46.1 µM), without a hit: at the top dose activity, negative = toxicity, actives largely listed as cytotoxic; actives 2% (n = 360,000);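 also: potency is read from the fitted curve at half-maximal effect; 0% = DMSO wells and -100% = cell-free medium wells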
#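 % activity derives from luminescence (CellTiter-Glo), normalised to DMSO and no-cell wells. HT-1080-IDH1KD cells, 750/well, had 48 h compound exposure at 37 °C.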
# IL-1B inflam inh: blocks inflammasome-driven IL-1 beta release; THP-1 LPS/ATP IL-1B secretion, AlphaLISA, 16 h; hits give low values; activity change, % at 57.5 µM; actives 4.7% (n = 360,000); in the data active = activity change below about -50%; inconclusive = mostly about -30% to -49%
#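 Secreted IL-1B measured by AlphaLISA bead assay after 16 h compound exposure of THP-1 cells; compounds (final up to 57.5 uM) added 1 h before LPS (250 ng/mL) and ATP (1.25 mM) stimulation; lower signal means less secretion.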
# * hit, by the source's call; ? = inconclusive; . = no result shown; ! = not active in a repeat; [ ] = another dose, or the depositor's remark. Shown are actives, neighbours in structure and some others; about 19% of the full set was active somewhere. Unless noted, calls follow the shape of the dose curve; as a rule, active = well fitted curve in the direction sought with a large enough effect; inconclusive = small, poorly fitted or top-dose-only effect, or another doubt; inactive = no such curve, though single readings can be large; an effect the other way counts as inactive or inconclusive. Unless noted, % is scaled to controls: 0 for no effect and ±100 for the full control effect.
SMILES,DT40 TDP1 CPT,DT40 TDP1 no CPT,HT1080NT lethal,HT1080 IDH1KD tx,IL-1B inflam inh
Cc1ccc(SCC(=O)c2ccc(CC(=O)O)s2)cc1,-8%,2%,2%,3%,.
CCCCNC(=O)c1cc(-c2ccc(F)cc2)on1,13µM*,?,?,?,42
CN(C)c1ccc(/C=C2/C[N+](C)(C)C/C(=C/c3ccc(N(C)C)cc3)C2=O)cc1,2.6µM*,3.7µM*,?,16µM*,-98*
Cn1c2ccc(F)cc2c2nnc(SCCN3CCCCC3)nc21,?,16µM*,0%,-3%,-60*
COc1cc(OC)c2c(C)c(CC(=O)N3CCCCC3)c(=O)oc2c1,8%,-22%,.,.,.
O=C(NC1CCCCC1)C(c1ccco1)N(C(=O)c1csnn1)c1ccc(Cl)cc1 (configuration not stated),?,?,-16%,1%,-3
N/C(=N\c1nc2ccccc2o1)NC(=O)c1ccccc1NC(=O)c1ccccc1,5.2µM*,3.7µM*,?,?,6
OCC1OC(n2ccc3c2ncn2ncnc32)C(O)C1O (configuration not stated),0.37µM*,0.46µM*,0.58µM*,0.65µM*,66
COc1cc2sc3cc(NCCCN4CCOCC4)ccc3c(=O)c2cc1OC,?,?,1%,-4%,-75*
CCOc1ccccc1NC(=O)c1ccccc1-c1ccccc1,?,23µM*,-3%,2%,34
O=C(COc1ccc(-c2ccccc2)cc1)N1CCCC1,4%,?,8%,9%,-15
CCC1=C(c2ccc(C)cc2)S(=O)(=O)N=C1N1CCC(C(=O)Nc2ccccc2C(=O)OC)CC1,?,18µM*,.,.,.
COc1ccc(OC(C)C(=O)Nc2ccc([N+](=O)[O-])cc2)cc1 (configuration not stated),?,21µM*,-18%,-22%,0
COc1cc(/C=N/NC(=O)c2[nH]nc3c2CCc2ccccc2-3)ccc1O,?,?,5%,-19%,31
Cc1ccc(Nc2c(-c3ccsc3)nc3c(C)cccn23)cc1,?,?,-18%,-20%,.
N=C1C=CC(=C(c2ccc(N)cc2)c2ccc(N)cc2)C=C1,2.9µM*,3.3µM*,23µM*,7.3µM*,0
COc1cc(-c2noc(C)c2C#CCO)cc(OC)c1OC,?,13µM*!,15%,2%,-9
Cc1c(C(=O)Nc2ccc(Br)cc2F)oc2ccc(S(=O)(=O)N3CCC4(CC3)OCCO4)cc12,-16%,?,.,.,.
COc1cccc(CCc2nnc(CCC(=O)NC(C)Cc3cccs3)o2)c1 (configuration not stated),-29%,-18%,0%,-1%,0
O=C(NNC1=C(C(=O)C(F)(F)F)CCC1)c1cccc(Cl)c1,5.8µM*,6.5µM*,?,23µM*,73
CCNC(=O)N1CCOCC1,0%,6.3µM*,5%,2%,-7
COCCN1C(=O)/C(=C/c2ccc(OCc3ccc(C(=O)O)cc3)c(OC)c2)SC1=Nc1ccccc1,23µM*,21µM*,-22%,-17%,-11
Cc1cccc(NC(=S)NC2CCN(Cc3ccccc3)CC2)c1C,?,?,-3%,-3%,-8
Nc1ccc(N=Nc2ccccc2)c2cccnc12,-2%,-2%,-8%,-9%,-21
CC(C)c1ccc(NC(=O)C2=NNC(=O)CC2)cc1,8%,0%,-2%,11%,-4
SMILES,DT40 TDP1 CPT,DT40 TDP1 no CPT,HT1080NT lethal,HT1080 IDH1KD tx,IL-1B inflam inh
CCOC(=O)c1c(-c2ccccc2)nc2cc(C)ccn12,?,?,-23%,?,-10
O=C(CSc1cn(CCNC(=O)c2ccc3ccccc3c2)c2ccccc12)NCc1ccco1,16µM*,?,-27%,?,?
CCn1c(C2CC(=O)N(Cc3ccccc3)C2)nc2ccccc21 (configuration not stated),-15%,-8%,8%,11%,-11
FC(F)(F)c1cc(Nc2ccccc2)nc(-c2ccccn2)n1,?,26µM*,7%,15%,-22
O=C(c1cc(Sc2cccc(Cl)c2)nc2ccccc12)N1CCN(c2ccccn2)CC1,15µM*,?,3%,-12%,-13
c1ccc(CN2CCN(c3ncnc4c3cnn4-c3ccccc3)CC2)cc1,16µM*,18µM*,.,.,.
Cc1ccc2c(=O)cc(C(=O)Nc3ccc(S(=O)(=O)N4CCCCC4)cc3)oc2c1,-23%,-19%,.,.,.
CCOC(=O)c1c(CSc2ccccc2)n(C)c2ccc(O)c(CN3CCN(C)CC3)c12,?,?,0%,11%,0
CN(C)CCCN(C(=O)COc1ccccc1)c1nc2ccc(Cl)cc2s1,?,?,?,?,-51*
CC1(C(=O)Nc2cnc3ccccc3c2)CCN1Cc1ccccc1Cl (configuration not stated),16µM*,15µM*,?,?,-12
O=C(O)CCNC(=S)Nc1cccc(F)c1,0%,10%,1%,8%,25
Cc1ccc(C2=Nc3ccccc3NC(c3ccncc3)=N2)cc1,?,13µM*,.,.,.
CCN(CC)c1ccc(/C=N/Nc2nc(C)cc(C)n2)cc1,23µM*,18µM*,-6%,-9%,23
Cc1cc(Oc2ccccc2)nc(OCC#N)n1,28%,-9%,15%,5%,13
Cc1cccc(NC(=S)/N=C(\N)Nc2nc(C)c3ccc(C)cc3n2)c1,15µM*,12µM*,-27%,?,-6
O=C(CC(=O)NC1CCCCC1)N/N=C/c1ccccc1[N+](=O)[O-],-15%,1%,7%,-4%,1
